Where “and” joins values, the source holds several entries; their conditions need not be identical. Equal values may be shown once. The panel holds about 79,000 compounds, 15% with a hit somewhere; the sample as a whole holds those more often. Some compounds were tested as several samples or in several runs, with calls that do not always agree. Calls of active or inactive are those of the source. Cut-off read from the data, not from the text of the source: active = growth inhibition above about 70%; inactive = the rest.

One assay in a line: NCI Yeast Anticancer Drug Screen. Data for the bub3 strain (AID 167). As to conditions: S. cerevisiae bub3 mutant strain, at 33.0 µM, stronger effect = higher value. The gist of the method:
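Compounds were applied to a genetically altered yeast strain carrying a cell-cycle control defect. Growth inhibition was scored against vehicle-treated controls.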
With `CS(=O)(=O)SCc1ccc([N+](=O)[O-])cc1`, the growth inhibition was 99% (active).

In the case of `Cc1csc(=S)n1OC(=O)NC1CCCCC1`, the growth inhibition was 100% (active).

Consider `CCOc1ccc(NC(=O)C2=C(C)NC(C)=C(C(=O)Nc3ccc(OCC)cc3)C2c2cccc([N+](=O)[O-])c2)cc1`, for which the growth inhibition was 54% (inactive).

Take `CC(C)(C)N=C(NO)c1ccccc1`: the growth inhibition was -9% (inactive).

In the case of `CCCCC/C(=C(\C#N)C(=O)OCC)c1ccccc1`, the growth inhibition is 11% (inactive).

With `O=C(NCCCl)Sc1ccc(Cl)cc1`, the growth inhibition was 29% (inactive).

For `O=C1Nc2ccc(Br)cc2C1=Nc1ccc2c(c1)OCO2`, the growth inhibition is 2% (inactive).

On to `CCC(C)OC(=O)Nc1ccc(C)c(NC(=O)OC(C)CC)c1` (stereo not drawn), for which the growth inhibition is 4% (inactive).

Take `O=C(O)c1cc2ccc(Cl)cc2c(O)c1C1=CCCCC1`: the growth inhibition is 32% (inactive).

Take `CN(C)Cc1cc(N=Nc2ccc(Cl)cc2)ccc1OC(=O)c1ccccc1`: the growth inhibition was 5% (inactive).

For `CN1CCN(C(=O)/C=C/C(=O)c2ccccc2)CC1`, the growth inhibition is 80% (active).

On to `CCCC/C=C/C(C)(C(=O)OCC)C(=O)OCC`, for which the growth inhibition was -1% (inactive).

Regarding `Cc1nc(-c2cc3cc([N+](=O)[O-])ccc3oc2=O)cs1`, the growth inhibition is 3% (inactive).

Turning to `Cc1nc2ccccc2nc1NNc1ccccc1`, the growth inhibition is 51% (inactive).

`CN(C)[C@@H]1C(=O)C(C(N)=O)=C(O)[C@@]2(O)C(=O)C3=C(O)c4c(O)cccc4C[C@H]3C[C@@H]12`: the growth inhibition was 97% (active).

Turning to `COc1ccc(NC(=O)CC2SC(=Nc3ccccc3C)NC2=O)c([N+](=O)[O-])c1` (stereo not drawn), the growth inhibition is 6% (inactive).

As to `COc1cc(O)c2c(c1O)C(=O)c1cc(C)ncc1C2=O`, the growth inhibition is 51% (inactive).

In the case of `CSc1nnc(SC)nn1`, the growth inhibition was 90% (active).

On to `COc1cc(/C=C2\CCC/C(=C\c3ccc(O)c(OC)c3)C2=O)ccc1O`, for which the growth inhibition is -4% (inactive).

With `CN(C)CCNC(=O)c1cccc2cc([N+](=O)[O-])ccc12`, the growth inhibition was 51% (inactive).

`CCC(C)(C)c1ccc(Oc2cccc(C(=O)O)c2)cc1`: the growth inhibition is 68% (inactive).

Regarding `CCCCCCSc1ncnc2[nH]ncc12`, the growth inhibition was 15% (inactive).

For `CC(=O)Nc1ccc(/C=C/[N+](=O)[O-])cc1`, the growth inhibition was 6% (inactive).

Regarding `CCOC(=O)c1[nH]n(-c2ccccc2)c(=O)c1C=NC(=S)C(N)=S`, the growth inhibition is 8% (inactive).

Turning to `CCCC(O)C1CC(C(C)C)CCC1C` (stereo not drawn), the growth inhibition is 1% (inactive).

`O=[n+]1c2ccccc2n([O-])c2cc(Br)ccc21`: the growth inhibition was 99% (active).

With `CN(C)CCNC(=O)c1cccc2c1Oc1c(cccc1[N+](=O)[O-])O2`, the growth inhibition is 26% (inactive).

For the compound `Nc1ncc(-c2ccc(Br)cc2)s1`, the growth inhibition was 82% (active).

With `Cc1cc2cc3cc(C)c(N)cc3nc2cc1N`, the growth inhibition is 69% (inactive).

For the compound `CC12C(=O)OC(=O)C(c3ccccc31)c1ccccc12`, the growth inhibition is -5% (inactive).

In the case of `c1ccc2c(OCC3CO3)cccc2c1` (stereo not drawn), the growth inhibition was -12% (inactive).

As to `CCOC(=N)c1ccc(O)c(OC)c1`, the growth inhibition is 66% (inactive).

For the compound `Nc1cc(N)c(N=Nc2cccc3c(S(=O)(=O)O)cccc23)cc1N=Nc1cc([N+](=O)[O-])ccc1O`, the growth inhibition was 0% (inactive).

Regarding `COC(=O)Oc1cc(Cl)c(Cl)cc1Cl`, the growth inhibition was 3% (inactive).

As to `O=C(O)C1CC(c2ccccc2)=NN1c1ccccc1` (stereo not drawn), the growth inhibition is -10% (inactive).

Consider `COc1cc([C@@H]2c3cc4c(cc3[C@@H](Nc3ccc(NC(=O)c5cc([N+](=O)[O-])cn5C)cc3)[C@H]3COC(=O)[C@H]23)OCO4)cc(OC)c1O`, for which the growth inhibition was 36% (inactive).

Regarding `O=C(O)c1ccccc1/C=N/N=C1c2ccccc2-c2ccccc21`, the growth inhibition is 7% (inactive).

As for `O=C1CC(=O)c2ccccc21`, the growth inhibition was 3% (inactive).

With `Nc1ncnc2c1ncn2C1OC(CO)CC1O` (stereo not drawn), the growth inhibition is 77% (active).

The same assay, now with this note: S. cerevisiae bub3 mutant strain, at 50.0 µM (retest, dose inferred, filed as 5.0), stronger effect = higher value.
Regarding `CS(=O)(=O)SCc1ccc([N+](=O)[O-])cc1`, the growth inhibition is 94% (active).

Consider `Cc1csc(=S)n1OC(=O)NC1CCCCC1`, for which the growth inhibition was 97% (active).

`CCOc1ccc(NC(=O)C2=C(C)NC(C)=C(C(=O)Nc3ccc(OCC)cc3)C2c2cccc([N+](=O)[O-])c2)cc1`: the growth inhibition was 97% (active).

Consider `CC(C)(C)N=C(NO)c1ccccc1`, for which the growth inhibition was 42% (inactive).

With `CCCCC/C(=C(\C#N)C(=O)OCC)c1ccccc1`, the growth inhibition was 7% (inactive).

`O=C(NCCCl)Sc1ccc(Cl)cc1`: the growth inhibition is 84% (active).

In the case of `O=C1Nc2ccc(Br)cc2C1=Nc1ccc2c(c1)OCO2`, the growth inhibition was 73% (active).

As to `CCC(C)OC(=O)Nc1ccc(C)c(NC(=O)OC(C)CC)c1` (stereo not drawn), the growth inhibition is 83% (active).

As for `O=C(O)c1cc2ccc(Cl)cc2c(O)c1C1=CCCCC1`, the growth inhibition is 64% (inactive).

As to `CN(C)Cc1cc(N=Nc2ccc(Cl)cc2)ccc1OC(=O)c1ccccc1`, the growth inhibition is 54% (inactive).

As to `CN1CCN(C(=O)/C=C/C(=O)c2ccccc2)CC1`, the growth inhibition was 91% (active).

Consider `CCCC/C=C/C(C)(C(=O)OCC)C(=O)OCC`, for which the growth inhibition was 12% (inactive).

As for `Cc1nc(-c2cc3cc([N+](=O)[O-])ccc3oc2=O)cs1`, the growth inhibition is 60% (inactive).

As to `Cc1nc2ccccc2nc1NNc1ccccc1`, the growth inhibition was 44% (inactive).

With `CN(C)[C@@H]1C(=O)C(C(N)=O)=C(O)[C@@]2(O)C(=O)C3=C(O)c4c(O)cccc4C[C@H]3C[C@@H]12`, the growth inhibition was 99% (active).

Take `COc1ccc(NC(=O)CC2SC(=Nc3ccccc3C)NC2=O)c([N+](=O)[O-])c1` (stereo not drawn): the growth inhibition is 71% (active).

Regarding `COc1cc(O)c2c(c1O)C(=O)c1cc(C)ncc1C2=O`, the growth inhibition was 42% (inactive).

On to `CSc1nnc(SC)nn1`, for which the growth inhibition was 98% (active).

On to `COc1cc(/C=C2\CCC/C(=C\c3ccc(O)c(OC)c3)C2=O)ccc1O`, for which the growth inhibition is 15% (inactive).

With `CN(C)CCNC(=O)c1cccc2cc([N+](=O)[O-])ccc12`, the growth inhibition was 67% (inactive).

With `CCC(C)(C)c1ccc(Oc2cccc(C(=O)O)c2)cc1`, the growth inhibition is 32% (inactive).

In the case of `CCCCCCSc1ncnc2[nH]ncc12`, the growth inhibition was 54% (inactive).

In the case of `CC(=O)Nc1ccc(/C=C/[N+](=O)[O-])cc1`, the growth inhibition is 43% (inactive).

Consider `CCOC(=O)c1[nH]n(-c2ccccc2)c(=O)c1C=NC(=S)C(N)=S`, for which the growth inhibition was 92% (active).

As to `CCCC(O)C1CC(C(C)C)CCC1C` (stereo not drawn), the growth inhibition was 10% (inactive).

As for `O=[n+]1c2ccccc2n([O-])c2cc(Br)ccc21`, the growth inhibition was 99% (active).

Take `CN(C)CCNC(=O)c1cccc2c1Oc1c(cccc1[N+](=O)[O-])O2`: the growth inhibition was 29% (inactive).

In the case of `Nc1ncc(-c2ccc(Br)cc2)s1`, the growth inhibition was 99% (active).

For `Cc1cc2cc3cc(C)c(N)cc3nc2cc1N`, the growth inhibition was 96% (active).

For `CC12C(=O)OC(=O)C(c3ccccc31)c1ccccc12`, the growth inhibition was 49% (inactive).

As for `c1ccc2c(OCC3CO3)cccc2c1` (stereo not drawn), the growth inhibition was -8% (inactive).

Turning to `CCOC(=N)c1ccc(O)c(OC)c1`, the growth inhibition is 83% (active).

Consider `Nc1cc(N)c(N=Nc2cccc3c(S(=O)(=O)O)cccc23)cc1N=Nc1cc([N+](=O)[O-])ccc1O`, for which the growth inhibition was 79% (active).

In the case of `COC(=O)Oc1cc(Cl)c(Cl)cc1Cl`, the growth inhibition was 4% (inactive).

For `O=C(O)C1CC(c2ccccc2)=NN1c1ccccc1` (stereo not drawn), the growth inhibition is 78% (active).

As to `COc1cc([C@@H]2c3cc4c(cc3[C@@H](Nc3ccc(NC(=O)c5cc([N+](=O)[O-])cn5C)cc3)[C@H]3COC(=O)[C@H]23)OCO4)cc(OC)c1O`, the growth inhibition is 46% (inactive) and 90% (active).

On to `O=C(O)c1ccccc1/C=N/N=C1c2ccccc2-c2ccccc21`, for which the growth inhibition is -3% (inactive).

As to `O=C1CC(=O)c2ccccc21`, the growth inhibition is 6% (inactive).

As to `Nc1ncnc2c1ncn2C1OC(CO)CC1O` (stereo not drawn), the growth inhibition is 92% (active).

The values above are taken from PubChem BioAssay (NCI).
